Among all 5,500 compounds or so, about 2,000 (36%) were called active. Roughly 18% stayed inconclusive and do not appear here. Cut-off read from the data, not from the text of the source: active = normalized growth mostly below about 0.91 (no sharp cut-off); inconclusive = no clear call, values can overlap the other calls; inactive = mostly above about 0.92. Some of the results follow.
Test: chemical genetic growth profiling, strain panel (AID 1159580);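 note: tested at 20 µM; growth read once vehicle control cultures reached saturation at 30 °C; 1 = growth at the plate median or of vehicle wells; lower values mean less growth of the strain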
Conditions: S. cerevisiae deletion strains, growth OD

Measured: normalized growth

S=C(S)OC1CC2CC1C1CCCC21 (stereo not given)
inactive: locus YAL040C, strain CLN3, hits give low values 1 | locus YCL061C, strain MRC1 (second series), hits give low values 1.01 | locus YDR363W, strain ESC2, hits give low values 1.02 | locus YER002W, strain NOP16, hits give low values 1.01 | locus YGR078C, strain PAC10, hits give low values 1 | locus YJR075W, strain HOC1, hits give low values 1 | locus YMR307W, strain GAS1, hits give low values 1.01 | locus YNL128W, strain TEP1, hits give low values 1.01 | locus YNL175C, strain NOP13, hits give low values 1.02 | locus YNL197C, strain WHI3, hits give low values 1.03 | locus YNL224C, strain SQS1, hits give low values 1.06 | locus YNL322C, strain KRE1, hits give low values 1.01 | locus YOR083W, strain WHI5 (second series), hits give low values 1 | locus YPL055C, strain LGE1, hits give low values 0.943 | locus YPL241C, strain CIN2, hits give low values 1.01

Reference: PubChem BioAssay AID1159580 (chemical genetic matrix, 2015)
